Sampled rows, rich in hits. Any-hit rate of the full collection: about 1.3%.
TRPML1 agonist – activates the human TRPML1 channel; TRPML1-expressing cells, Ca2+ dye fluorescence, FDSS; activation, % (test concentration not listed); 410,000 tested, 0.12% active; in the data active = activation above about 50%; inconclusive = mostly about 30% to 49%; note: 0% is about no effect
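Kinetic FDSS Ca2+ read in Tet-induced TRPML1-DL cells (ABD Ca8 dye plus quencher, 45-90 min RT loading): baseline, then compound, then 110 s agonist window; EC80 agonist 54-4 at 4uM final added afterwards for a 110 s antagonist window.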
TRPV1 ag – activates the human vanilloid receptor TRPV1; TRPV1-expressing cells, Fluo-8 calcium influx, agonist mode; activation, % at 8.33 µM; 320,000 tested, 0.19% active; AID 540275; in the data active = activation above about 80%; inconclusive = between about 30% and that limit; note: 0% is about no effect
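TRPV1-expressing cells were cultured overnight at 35.5C and loaded with Fluo-8 calcium dye for 40 to 90 min at room temperature. After a 10 s baseline, compound was added and calcium influx was read kinetically for 3 min (ex 480/em 520 nm).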
TRPV1 PAM – enhances activation of the human vanilloid receptor TRPV1; Q8NER1; TRPV1-expressing cells, Fluo-8 calcium influx, capsaicin EC20 potentiation; potentiation, % at 8.33 µM; 320,000 tested, 0.02% active; in the data active = potentiation above about 80%; inconclusive = between about 30% and that limit; note: 0% is about no effect
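Fluo-8 calcium influx in TRPV1-expressing cells, kinetic read (ex 480/em 520 nm). Compound added and read 3 min for agonist activity, followed by capsaicin at EC20 final and 2 min further read for enhancement.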
KCNH2 3.1 block – KCNH2 3.1 (human) potassium channel inhibition; activity change, % (tested at about 1.8 µM); AID 720553; 340,000 tested, 0.95% active; U2OS KCNH2 3.1, thallium flux FluxOr; active compounds read low;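 active = maximum activity change below -70%; inconclusive = maximum activity change from -70% to -50%; inactive = maximum activity change above -50%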;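 note: thallium influx rate constant from kinetic fluorescence after stimulation buffer; % is set by controls: 0 for no effect and ±100 for the full control effect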
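Measured as rate of thallium-driven FluxOr signal in transduced U2OS cells carrying the 3.1 channel, read kinetically for 2 min upon stimulation; values are rate constants scaled to DMSO control wells.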
TRPML1 inh – blocks the human TRPML1 channel | Q9GZU1 | TRPML1-inducible cells, Ca2+ dye fluorescence, FDSS; active compounds read low; inhibition of EC80 agonist-evoked calcium signal | activity change, negative = inhibition, % (test concentration not listed) | 390,000 tested, 0.02% active; in the data active = activity change below about -50%; inconclusive = between about -30% and that limit;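 note: stimulus is agonist 54-4 at its EC80 concentration; % is set by controls: 0 for no effect and ±100 for the full control effect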
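Calcium fluorescence in TRPML1-DL cells induced overnight with Tet: a 110 s read after compound pin addition, then a 110 s antagonist read after challenge with 54-4 at 4 uM final (EC80).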
KCNH2 WT inh – blocks the wildtype human KCNH2 potassium channel; activity change, % at 1.84 µM; U2OS, BacMam KCNH2, thallium flux FluxOr; active compounds read low; 340,000 tested, 0.37% active;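 active = maximum activity change below -70%; inconclusive = maximum activity change between -70% and -50%; inactive = maximum activity change above -50%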; note: % is set by controls: 0 for no effect and ±100 for the full control effect
Target sequence (Q12809 whole entry, looked up): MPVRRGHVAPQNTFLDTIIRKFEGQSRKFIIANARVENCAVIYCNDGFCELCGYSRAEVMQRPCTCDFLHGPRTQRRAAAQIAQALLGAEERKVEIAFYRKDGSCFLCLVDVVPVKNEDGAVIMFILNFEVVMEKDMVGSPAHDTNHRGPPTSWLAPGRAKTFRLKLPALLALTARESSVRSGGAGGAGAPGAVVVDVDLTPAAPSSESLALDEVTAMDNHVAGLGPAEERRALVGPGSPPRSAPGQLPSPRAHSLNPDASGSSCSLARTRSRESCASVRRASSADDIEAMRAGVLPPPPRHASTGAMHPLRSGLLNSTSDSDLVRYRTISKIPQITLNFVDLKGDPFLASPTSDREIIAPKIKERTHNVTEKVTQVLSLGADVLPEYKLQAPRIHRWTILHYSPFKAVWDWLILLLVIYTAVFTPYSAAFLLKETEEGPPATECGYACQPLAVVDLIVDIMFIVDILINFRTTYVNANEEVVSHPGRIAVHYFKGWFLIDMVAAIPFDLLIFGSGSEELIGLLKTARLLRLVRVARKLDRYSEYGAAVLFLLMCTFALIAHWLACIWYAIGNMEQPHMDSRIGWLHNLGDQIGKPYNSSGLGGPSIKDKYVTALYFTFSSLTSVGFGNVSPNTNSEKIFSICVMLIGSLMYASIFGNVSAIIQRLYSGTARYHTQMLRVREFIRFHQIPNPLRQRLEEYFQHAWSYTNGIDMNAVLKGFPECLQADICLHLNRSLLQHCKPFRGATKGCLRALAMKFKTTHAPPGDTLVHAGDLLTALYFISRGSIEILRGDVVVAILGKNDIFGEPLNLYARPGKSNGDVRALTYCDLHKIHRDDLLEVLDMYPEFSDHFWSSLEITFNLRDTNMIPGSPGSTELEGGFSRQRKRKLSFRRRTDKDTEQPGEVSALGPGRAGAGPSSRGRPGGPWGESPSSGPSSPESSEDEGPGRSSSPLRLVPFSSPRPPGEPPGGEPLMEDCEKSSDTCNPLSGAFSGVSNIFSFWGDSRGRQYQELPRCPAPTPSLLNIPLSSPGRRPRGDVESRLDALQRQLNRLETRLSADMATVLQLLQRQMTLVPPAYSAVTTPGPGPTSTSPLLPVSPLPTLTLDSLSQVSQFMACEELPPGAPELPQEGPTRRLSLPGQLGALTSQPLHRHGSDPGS
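U2OS cells transduced with wild-type KCNH2 virus are loaded with FluxOr dye for 45 min, and thallium flux is measured in kinetic reads before and after stimulation buffer. Rate constants are normalized to DMSO controls.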
* hit, by the source's call; ? = inconclusive; nt = no result shown; + = active, no number.

SMILES	TRPML1 agonist	TRPV1 ag	TRPV1 PAM	KCNH2 3.1 block	TRPML1 inh	KCNH2 WT inh
CN(C)CCCN(C(=O)/C=C/c1cccs1)c1nc2ccc(F)cc2s1	0	-3	23	-33	12	-4
CCC(CC)C(=O)Nc1c2c(nn1-c1ccc(F)cc1)CS(=O)(=O)C2	0	1	7	-81*	-19	3
CCOc1ccc(CCNC(=O)c2cccs2)cc1OCC	-1	21	-19	-86*	-13	1
COc1cccc(NC(=O)NCCc2ccc(Cl)cc2)c1	0	?	-8	7	0	2
COc1ccc2nc(N3CCCCC3)c(C#N)cc2c1	62*	-1	7	3	-12	3
O=C1N/C(=N\S(=O)(=O)Cc2ccccc2)S/C1=C/c1cc([N+](=O)[O-])ccc1O	74*	?	9	3	-4	-1
O=C(Nc1ccnn1C1CCN(CCCC2CCCC2)CC1)c1ccccc1	0	2	0	13	-3	?
c1ccc(-c2ccc(OCCCNC3CCCC3)cc2)cc1	0	0	1	-92*	21	-10
O=C(CCl)c1ccc2c(c1)CCCC2	1	nt	nt	nt	nt	nt
CC1(C)C2CCC1(CS(=O)(=O)N1CCC(C(N)=O)CC1)C(=O)C2 (configuration not stated)	0	-5	1	8	6	-4
CCOCCCN(C)C1CCN(C(=O)c2oc3ccccc3c2NC(=O)c2ccc([N+](=O)[O-])cc2)CC1	0	1	25	-82*	30	-122*
O=C(Nc1cccnc1)c1ccc(N2CCOCC2)c([N+](=O)[O-])c1	0	?	-23	2	-13	-6
Cc1ccc(NC2=CC(=O)CC(C)(C)C2)cc1F	3	7	-15	12	15	-1
Clc1ccc[n+](CCCCC[n+]2cccc(Cl)c2)c1	-1	nt	nt	nt	nt	nt
CCOC(=O)C1(CCOc2ccccc2)CCN(Cc2ccc(C(=O)OC)cc2)CC1	4	4	-7	-88*	-10	8
OC(COC(c1ccc(Cl)cc1)c1ccc(Cl)cc1)CN1CCN(c2ccccn2)CC1 (configuration not stated)	2	-4	-3	-99*	0	+
Cc1cccc(-c2nc(S(=O)(=O)c3ccccc3)c(N3CCN(c4ccccc4)CC3)o2)c1	0	nt	nt	nt	15	nt
CC(=O)c1c(C)[nH]c(C(=O)N2CCN(C(=O)c3ccco3)CC2)c1C	-1	1	7	-211*	-8	-1
OCC1(CCOc2ccccc2)CCN(Cc2ccccc2OC(F)F)CC1	0	3	1	-99*	-5	5
CCOc1ccc(NC(=O)C(Cc2ccccc2)N2C(=O)c3cccc4cccc(c34)C2=O)cc1 (configuration not stated)	61*	-6	8	-32	-5	-22
O=C(CSc1ccc(Br)cc1)N1CCOCC1	0	80*	-31	4	4	-35
CCCCCCCCN1[C@@H](CC(C)=O)c2ccc(/C=C/C(C)=O)cc2S1(=O)=O	0	nt	nt	nt	nt	nt
O=C(CN1CCN(CC(=O)Nc2ccc(Cl)cc2)CC1)Nc1ccc(F)cc1	-1	0	-7	-118*	1	-137*
CC(C)(C)c1ccc(Cn2c(=N)n(CC(O)c3ccco3)c3ccccc32)cc1 (configuration not stated)	0	4	-12	?	17	-85*
CCCn1c(C(C)Nc2nc(-c3cc(Cl)c(N)c(Cl)c3)cs2)nc2cc(Cl)c(N3CCCCC3)cc21 (configuration not stated)	-1	86*	17	-6	-3	-1
SMILES	TRPML1 agonist	TRPV1 ag	TRPV1 PAM	KCNH2 3.1 block	TRPML1 inh	KCNH2 WT inh
Cc1cc(C)c2sc(N(CCCN(C)C)C(=O)c3ccc(Br)s3)nc2c1	4	2	13	-82*	55	-23
CN1CCC(N(C)C(=O)c2ccc(Cl)c(S(=O)(=O)N3CCOCC3)c2)CC1	0	-7	-3	-150*	76	-194*
O=C(NCCN1CCN(c2ccccc2)CC1)c1cccn2c(=O)c3ccccc3nc12	1	2	13	-38	-19	-27
CCOC(=O)C1(CCc2ccccc2)CCN(Cc2cccc3nccnc23)CC1	3	5	25	-99*	4	-34
Cn1c(=O)[nH]c(=O)c2c1nc(SCCN1CCCCC1)n2CCCc1ccccc1	6	0	-5	-32	4	-1
Cc1cc(F)ccc1S(=O)(=O)Nc1c(C)n(C)n(-c2ccccc2)c1=O	-1	-4	-1	-74*	17	-8
Cc1c(-c2ccccc2)nc2ccccc2c1C(=O)Oc1ccc([N+](=O)[O-])cc1	2	3	3	-77*	16	-87*
Cc1cccc(OCC(=O)Nc2c(C(=O)N3CCN(c4ccccc4)CC3)oc3ccccc23)c1	0	nt	nt	nt	0	nt
CCOC(=O)C(/C=C(\C#N)C(=O)OCC)=C(/N)N1CCN(c2ccc(Cl)cc2)CC1	69*	-1	10	-8	-10	4
Cc1c(CN2CCC(n3nccc3NC(=O)C3CC3)CC2)[nH]c2ccccc12	3	0	-6	-74*	-8	-21
COc1cc(OC)c(/C=C/c2ccc3ccccc3[n+]2[O-])c(OC)c1	-1	nt	nt	nt	nt	nt
CCCC(=O)N1CCN(c2nc(CC(C)C)c3c(c2C#N)CCC3)CC1	2	83*	-23	-1	29	3
CCC(c1nnnn1-c1c(C)cccc1C)N1CCN(C/C=C/c2ccccc2)CC1 (configuration not stated)	0	nt	nt	nt	nt	nt
O=C(COc1ccccc1C(=O)Nc1ccccc1)Nc1ccccc1F	1	nt	nt	nt	nt	nt
NS(=O)(=O)c1ccc(CNC(=O)c2cc(-c3cccnc3)nc3ccccc23)cc1	-1	1	-3	-159*	81	0
CCCCCC1CCNCC1	0	nt	nt	nt	nt	nt
O=C(CCCN1CCC(C(=O)c2ccc(F)cc2)CC1)c1ccc(F)cc1	1	-2	-3	-103*	-4	-74*
CC(Nc1nc(-c2ccc(Cl)cc2)cs1)c1nc2cc(Cl)c(N3CCCCC3)cc2n1CCOCCO (configuration not stated)	0	nt	nt	-2	9	10
O=C(CSc1ccc(Cl)cc1)N1CCOCC1	1	?	-3	7	27	0
CCOC(=O)C1CCN(c2ncnc3c2c(-c2ccccc2)cn3-c2ccccc2)CC1	75*	6	2	0	-17	-1
Cc1ccc2oc(C(=O)N3CCC(c4nc5ccccc5s4)CC3)c(C)c2c1	54*	nt	nt	nt	-12	nt
CCC(Sc1nc2c(sc3ccccc32)c(=O)n1CCc1ccc(OC)c(OC)c1)C(=O)N(CC)CC (configuration not stated)	0	nt	nt	nt	65	nt

High-throughput results: PubChem BioAssay, National Center for Advancing Translational Sciences (NCATS)
